Laboratory results: PubChem BioAssay AID485272 (The Scripps Research Institute Molecular Screening Center, 2010)
Out of some 330,000 compounds screened, about 1,300 (0.39%) were called active. This is one part of a sample in which actives are shown more often than they occur.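 The calls were made as follows: active = percent inhibition above a cutoff equal to the mean of all tested compounds plus 3 SD (cut at about 15% in these data); inactive = the rest.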

molecular target: Protein-arginine deiminase type-4 (Homo sapiens) (UniProt Q9UM07); experiment: human PAD4 inhibitors, primary screen, biochemical, fluorescence polarization, 1536-well format (AID 485272); conditions: recombinant PAD4, RCA probe fluorescence polarization; at 6.36 µM; active compounds read high;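 also: 0% = PAD4 with RCA probe and DMSO and 100% = probe without PAD4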
Sequence (Q9UM07 whole entry, looked up): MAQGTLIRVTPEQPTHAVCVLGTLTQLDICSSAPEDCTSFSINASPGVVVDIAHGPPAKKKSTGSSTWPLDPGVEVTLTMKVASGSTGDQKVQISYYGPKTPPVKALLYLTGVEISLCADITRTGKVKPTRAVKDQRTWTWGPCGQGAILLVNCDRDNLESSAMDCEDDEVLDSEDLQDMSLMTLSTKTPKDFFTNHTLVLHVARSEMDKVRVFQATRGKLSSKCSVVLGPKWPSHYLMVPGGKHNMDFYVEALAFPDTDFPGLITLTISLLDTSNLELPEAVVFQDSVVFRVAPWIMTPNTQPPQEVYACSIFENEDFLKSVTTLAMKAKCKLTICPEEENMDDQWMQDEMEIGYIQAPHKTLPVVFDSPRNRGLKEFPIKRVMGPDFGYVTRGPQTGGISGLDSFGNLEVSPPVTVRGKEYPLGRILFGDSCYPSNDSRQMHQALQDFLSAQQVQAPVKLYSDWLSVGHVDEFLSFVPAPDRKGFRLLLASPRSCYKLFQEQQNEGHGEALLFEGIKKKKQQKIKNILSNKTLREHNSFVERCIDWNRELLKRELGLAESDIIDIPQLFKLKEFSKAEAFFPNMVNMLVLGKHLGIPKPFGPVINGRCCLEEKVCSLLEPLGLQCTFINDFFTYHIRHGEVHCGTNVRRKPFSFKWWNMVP

Row | SMILES | inhibition
1 | CCCCNC(=O)CCNC(=O)c1ccc(C(C)(C)C)cc1 | 2.29% (inactive)
2 | Cc1[nH]n(-c2ccc([N+](=O)[O-])cc2)c(=O)c1C=NCCN1CCN(C(=O)c2ccccc2F)CC1 | -1.51% (inactive)
3 | Cc1[nH][nH]c(=O)c1C(c1ccc(-c2ccc(Cl)cc2)o1)c1c(C)[nH][nH]c1=O | 20.2% (active)
4 | CC(C)=C1C2CCC1C1C(=O)N(NC(=O)c3ccco3)C(=O)C21 (stereo not given) | -4.39% (inactive)
5 | O=C(O)COCC(=O)NCc1csc2ccc(Cl)cc12 | -2.02% (inactive)
6 | O=C1CCCC2=C1C(c1cccs1)n1nc(SCc3ccccc3)nc1N2 (stereo not given) | -0.55% (inactive)
7 | CC(C)c1nc(CNC(=O)CC2C(=O)NCCN2Cc2ccoc2)cs1 (stereo not given) | 5.06% (inactive)
8 | COc1cc(C(F)(F)F)nc2c(Br)c(C(C)(C)C)nn12 | -1.55% (inactive)
9 | COc1cc(SC#N)ccc1N=Cc1c(C)[nH]n(-c2ccc(C)cc2)c1=O | 27.3% (active)
10 | COCCNC(=O)Nc1ccc2nc(-c3ccco3)c(-c3ccco3)nc2c1 | 22% (active)
11 | COC(=O)c1ccc(CN2CCCC(C(=O)Nc3cccc(-n4cnnn4)c3)C2)cc1 (stereo not given) | -3.14% (inactive)
12 | CC(=O)c1cccc(NC(=O)N2CCCC2C(=O)NCCC(C)C)c1 (stereo not given) | -0.58% (inactive)
13 | CCCc1cc(=O)[nH]c(SCC(=O)Nc2ccc(S(=O)(=O)N3CCCC3)cc2)n1 | 5.78% (inactive)
14 | COc1ccc(C(=O)Nc2nc(-c3ccc(S(=O)(=O)N4CCOCC4)cc3)cs2)cc1 | 17.5% (active)
15 | O=C(COc1cccnc1[N+](=O)[O-])Nc1ccc(Cl)cc1F | -3.69% (inactive)
16 | Cn1c(=O)cc(OCC(=O)N2CCN(c3ccccc3F)CC2)c2ccccc21 | -3.43% (inactive)
17 | Cc1ccc(C)c(S(=O)(=O)N2CCCOC2CNC(=O)C(=O)NC2CCCCC2)c1 (stereo not given) | -5.07% (inactive)
18 | CCCN1CC=C2C(C#N)=C(N)C(C#N)(C#N)C(c3cc(OC)ccc3OC)C2C1 (stereo not given) | -2.45% (inactive)
19 | COc1cccc(N2CC(NS(=O)(=O)c3cccs3)CC2=O)c1 (stereo not given) | -3.8% (inactive)
20 | CS(=O)(=O)N(CC(=O)N1CCN(c2ccc(F)cc2)CC1)C1CCCCC1 | -2.55% (inactive)
21 | CCC(C(=O)OC)n1cnc2scc(-c3ccc(C)cc3)c2c1=O (stereo not given) | 0.23% (inactive)
22 | COc1ccc(NC(=O)c2ccccc2[N+](=O)[O-])cc1OC | 0.28% (inactive)
23 | CC(=O)NS(=O)(=O)c1ccc(N/C(N)=N/c2nc(C)cc(C)n2)cc1 | -0.78% (inactive)
24 | O=C(NNC(=O)c1cccc(S(=O)(=O)Nc2ccc(Cl)cc2)c1)c1ccc(=O)[nH]c1 | 0.33% (inactive)
25 | Cc1ccc(NC(=O)C(C)c2cccc(C(=O)c3ccccc3)c2)cc1 (stereo not given) | 1.32% (inactive)
26 | COc1ccc(CCNC(=S)NC(=O)/C=C/c2ccc(C)cc2)cc1OC | 0.57% (inactive)
27 | CCOC(=O)C1CCN(C(=O)CC2C(=O)N(Cc3ccccc3)C(C)c3nc4ccccc4n32)CC1 (stereo not given) | -2.42% (inactive)
28 | O=C(NCC1CCCO1)c1cc2c([nH]c3ccccc32)c(-c2ccc(F)cc2)n1 (stereo not given) | 66.5% (active)

Row | SMILES | inhibition
29 | CC(=O)c1c(C)[nH]c(C(=O)COC(=O)CCOc2ccc(C)cc2)c1C | -5.3% (inactive)
30 | CC(=O)Oc1cccc(N2C(=O)CC(Nc3ccc(N4CCOCC4)cc3)C2=O)c1 (stereo not given) | 37.4% (active)
31 | CN(C)c1ccc(NC(=O)c2ccncc2)c2ccccc12 | -9.99% (inactive)
32 | NNC(=O)c1oc2nc(-c3ccccc3)cc(-c3ccco3)c2c1N | -6.02% (inactive)
33 | COC(=O)c1ccc(C)c(NC(=O)Cn2c(C)csc2=O)c1 | 2.97% (inactive)
34 | CCc1ccccc1NC(=S)Nc1cc(OC)c(NC(=O)C(C)C)cc1OC | 41.1% (active)
35 | O=C(O)C1=NN(c2c(F)c(F)cc(F)c2F)C(=O)CC1 | 0.4% (inactive)
36 | CC(C)CNC(=S)NC(=O)c1ccc(Cl)cc1 | 3.77% (inactive)
37 | Clc1ccc(-c2cc(COc3ccccc3)no2)cc1Cl | -0.83% (inactive)
38 | O=C(CN1C(=O)CCS(=O)(=O)c2ccccc21)NCc1ccc(F)cc1 | -1.88% (inactive)
39 | Cc1nn(CC2CC2)c(=O)n1N(C)c1ncc(C(F)(F)F)cc1Cl | 0.5% (inactive)
40 | CCC(CO)Oc1cc(NC(=O)c2ccc(Cl)cc2)c2ncn(C(C)C)c2c1 (stereo not given) | -2.59% (inactive)
41 | CCOC(=O)c1c(N)nn(C(=O)c2ccccc2)c1-c1ccccc1 | -9.18% (inactive)
42 | CN(C(=O)CN1C(=O)S/C(=C\c2ccccc2F)C1=O)C1CCS(=O)(=O)C1 (stereo not given) | 3.56% (inactive)
43 | O=C1Nc2ccccc2C12Nc1ccccc1S2 (stereo not given) | 21.3% (active)
44 | CONc1nc2nonc2nc1NOC | -1.87% (inactive)
45 | N/C(=N\OC(=O)CC1CCCCC1)c1ccccc1 | -1.21% (inactive)
46 | O=C(Nc1ccc(S(=O)(=O)N2CCCCCC2)cc1)c1c(F)cccc1F | -3.98% (inactive)
47 | CCOc1ccc(NS(=O)(=O)c2ccc(Cl)c(C(=O)N(C)Cc3cccnc3)c2)cc1 | 6.71% (inactive)
48 | Cc1cc(=O)[nH]c(SCc2cccc(F)c2)n1 | 3.23% (inactive)
49 | CCOc1[nH]n(-c2ccc(Cl)cc2)c(=O)c1C=Nc1ccc(O)cc1 | 26.1% (active)
50 | O=C(Nc1ccc([N+](=O)[O-])cc1)C1(c2ccccc2)CCOCC1 | -2.28% (inactive)
51 | O=S(=O)(Nc1ccc(O)c2ccccc12)c1ccc(OC(F)(F)F)cc1 | 20.5% (active)
52 | COc1ccccc1NC(=S)NC(=O)C(C)C | -0.01% (inactive)
53 | CCc1ccc(NC(=O)NC(C)c2ccc3c(c2)OCO3)cc1 (stereo not given) | -1.12% (inactive)
54 | O=Cc1c(NCCc2cccc(F)c2)c2ccccc2[nH]c1=O | -4.74% (inactive)
55 | CCOC(=O)Cn1nnnc1C | -0.83% (inactive)
